Screens deposited in PubChem BioAssay by National Center for Advancing Translational Sciences (NCATS).
NS1 function inh: influenza NS1 inhibition; Potency, µM (top dose mostly 46.1 µM), for the others: at the highest dose activity, positive = more growth; 270,000 tested, 0.4% active; AID 2326; calls by dose curve; also: actives are rising curves; nearly all actives have a fitted effect of over 50% in size
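Compounds were scored for reversing the slow growth caused by influenza A NS1 in S. cerevisiae, measured by optical density at 600 nm. Assay medium contained 2% galactose at pH 6.0; NS1-free yeast of the same strain were the positive control.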
Pf growth 96h: P. falciparum growth inhibition at 96 hour, primary screen for plastid delayed-death inhibitors; P. falciparum luciferase reporter growth, 96 h; Potency, µM (doses to about 28.7 µM), for inactives: at the top dose activity change, negative = inhibition, actives largely listed as inhibitors; 320,000 tested, 6.9% active; also: % is scaled to controls: 0 for no effect and ±100 for the full control effect
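Parasite growth measured via integrated firefly luciferase reporter in P. falciparum. Infected erythrocytes at 2% hematocrit, 0.05% parasitemia final were treated 96 hours at 37 C under 5% CO2, and luminescence was read.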
SARS PLP yeast: blocks SARS-CoV papain-like protease in a yeast assay | S. cerevisiae expressing SARS-CoV PLpro, growth rescue | Potency, µM (titrated, usually from 32.9 µM), for the others: top-dose activity, positive = growth rescue, actives largely listed as activators | 330,000 tested, 0.19% active | AID 485353; calls by dose curve; also: 0% is about no effect; nearly all actives have a fitted effect of over 55% in size
Pf growth 48h: inhibits P. falciparum growth in the first generation, 48 h. Potency, µM (doses to about 28.7 µM), for inactives: top-dose activity change, negative = inhibition, hits mostly inhibitors. P. falciparum luciferase growth in erythrocytes, 48 h. 310,000 tested, 5.9% active; also: % is scaled to controls: 0 for no effect and ±100 for the full control effect
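Parasite viability was followed by luminescence of a genomically integrated firefly luciferase. Cultures held 0.1% parasitemia at 2% hematocrit (final), incubated under 5% CO2 at 37 C.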
* marks the source's active call; other numbers are inactive results; ? = inconclusive; . = not tested or not shown. Compounds with a hit are over-represented: about 10% of the library has one in this group of screens. Unless noted, calls follow the shape of the dose curve; as a rule, active = well fitted inhibition curve with a large enough effect; inconclusive = small, poorly fitted or top-dose-only effect, or another doubt; inactive = no such curve, though single readings can be large or run the other way. Potency is read from the fitted curve at half-maximal effect.

SMILES	NS1 function inh	Pf growth 96h	SARS PLP yeast	Pf growth 48h
O=C(COC(=O)c1c(F)cccc1F)c1ccc[nH]1	-5%	48%	-2%	?
CCN(c1ccccc1)S(=O)(=O)c1ccc(C(=O)Nc2nnc(COC)o2)cc1	-15%	?	-4%	?
O=C(/C(C=Nc1cccc(C(F)(F)F)c1)=C(/O)c1ccco1)C(F)(F)F	6%	20%	0%	53%
S=C(Nc1ccccc1Cl)N(Cc1ccccc1)Cc1ccccn1	.	1µM*	0%	?
COc1ccc(C(C)=O)cc1CSc1nnc(-c2ccncc2)o1	-7%	4.1µM*	-2%	?
Cc1nn(CCCC(=O)NCc2ccco2)c(=O)c2nn(-c3ccccc3)c(C)c12	-6%	-8%	2%	-22%
COc1ccc(S(=O)(=O)Cc2ccc(C(=O)N3CCN(c4cc(Cl)ccc4C)CC3)o2)cc1	-39%	13µM*	-8%	.
Cc1cc(C)c2cc(C#N)c(N3CCCN(C(=S)NCCCN(C)C)CC3)nc2c1	0%	10µM*	2%	-45%
Cc1cc(C)cc(N(CC(=O)NCc2ccco2)C(=O)c2snc(C(N)=O)c2N)c1	20%	4.7µM*	-1%	-17%
Cn1c(=O)c2c(nc(SCC(=O)NCc3ccc4c(c3)OCO4)n2Cc2ccc(Cl)cc2)n(C)c1=O	5%	-10%	-14%	9.3µM*
CCOc1ccc(NC(=NCc2ccc3c(c2)OCO3)SC2CC(=O)N(c3ccc(OCC)cc3)C2=O)cc1 (configuration not stated)	9%	3.7µM*	?	?
CN(Cc1ccc(F)cc1)C(=O)c1cccc(S(=O)(=O)N2CCN(Cc3ccccc3)CC2)c1	.	?	3%	-5%
Cc1ccc(C(=O)OC(C)C(=O)NC2CCCCC2C)cc1S(=O)(=O)N1CCCCC1 (configuration not stated)	11%	?	-2%	20%
NC(=O)c1ccc(NC(=O)CSC(=O)c2ccccc2)cc1	.	.	0%	.
CCOc1ccccc1NC(=O)CN1C(=O)COc2ccc(Cl)cc21	-10%	?	-3%	.
O=C(c1ccc(S(=O)(=O)N2CCOCC2)cc1)N1CCc2ccccc21	15%	?	1%	-4%
Cc1ccc(-c2cc(-c3ccc(C)cc3)[n+](C)o2)cc1	1%	0.37µM*	-6%	1.2µM*
CN(C)S(=O)(=O)c1cccc(C(=O)NCCOC(=O)c2cc(F)c(F)cc2Cl)c1	-1%	11%	-4%	8%
COC(=O)CC1(C(=O)OC)Oc2ccc(Br)cc2C(=O)N1c1ccc(Br)cc1Cl (configuration not stated)	10%	12µM*	-4%	?
COc1ccc(C2=NNC(c3cccnc3)=Nc3ccccc32)cc1	8%	6.6µM*	1%	-15%
COc1ccc(S(=O)(=O)N2CCCCC2)cc1NC(=O)COC(=O)c1ccco1	.	.	5%	.
O=C(CN1CCCC1)NCc1ccccc1	8%	13µM*	2%	-162%
COc1ccc(C(=O)/C=C/c2ccc(OC(=O)c3cc(OC)c(OC)c(OC)c3)cc2)cc1	20%	4.7µM*	1%	2.9µM*
CSc1ccc(S(=O)(=O)NC2CC2)cc1	2%	?	-11%	20%
CCN1CCN(c2nc3c(c(=O)[nH]c(=O)n3C)n2CCCc2ccccc2)CC1	-3%	-2%	1%	-17%
SMILES	NS1 function inh	Pf growth 96h	SARS PLP yeast	Pf growth 48h
CCCOC(=O)c1c(NC(=O)/C=C/c2cnn(C)c2C)sc(C(=O)OCC)c1C	11%	?	-23%	-19%
CCOC(=O)c1sc(NC(=S)NC(=O)c2ccc(OC)cc2)nc1C	-14%	2.9µM*	0%	34%
CCOc1nc(Nc2ccc(OC)c(Cl)c2)nc(OCC)n1	2%	13µM*	-4%	.
Cc1sc2nc(C(C)C)nc(SCC(=O)N3CCN(C(=O)c4ccco4)CC3)c2c1C	-65%	11%	15%	13µM*
CCn1c(COc2cccc(OC)c2)nnc1SCC(=O)Nc1ccccc1C(=O)OC	-13%	.	?	?
Cc1cc(C(=O)N2CCCC(CNS(=O)(=O)c3cccs3)C2)nn1C (configuration not stated)	-3%	-18%	-1%	1%
COc1cc(OC)c(NC(=O)Cn2cnc3sc(C)c(S(=O)(=O)N4CCOCC4)c3c2=O)cc1Cl	-16%	1%	0%	?
CCc1nnc(NC(=O)C(CC)CC)s1	5%	34%	0%	-1%
CN1CCN(c2ccccc2NC(=O)c2ccc(-c3cccc([N+](=O)[O-])c3)o2)CC1	-7%	?	-29%	10µM*
O=C(c1ccc2c(c1)OCO2)N1CCC2(CC1)Oc1ccc(F)cc1C(=O)C21CC(c2ccc(Cl)cc2)=NO1 (configuration not stated)	1%	-4%	0%	-22%
CC(C)Cc1cc(C(C)(C)C)ccc1OC(=S)N(C)C	6%	-26%	-2%	61%
CC(C)C(=O)N1CCN(c2ccc(NC(=O)c3ccco3)cc2Cl)CC1	7%	?	-2%	9.3µM*
